Screening data: PubChem, National Center for Advancing Translational Sciences (NCATS)
Compounds with a hit are over-represented: about 9.4% of the library has one in this group of screens.
HTT cytoprotect: qHTS Multiplex Assay to Identify Dual Action Probes in a Cell Model of Huntington: Cytoprotection (ATP); PC12 HTT-Q103 induced, cytoprotection, ATP luminescence, 40 h; Potency, µM (highest dose often 56.4 µM), for the others: cytoprotection (ATP increase), actives largely listed as activators; hit rate 0.14% among 230,000; note: potency is the fitted concentration of half-maximal effect; % of control where 0% means no effect; nearly all actives have a fitted effect of over 45% in size
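PC12 cells with ecdysone-inducible HTT exon 1 Q103-GFP, induced with 100 nM tebufenozide and co-treated with library compounds in a dose series (1536-well, 1500 cells/well). Cytoprotection read as ATP content by ATPlite luminescence.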
IMPase cell inh: qHTS Assay for Identifying the Cell-Membrane Permeable IMPase Inhibitors. inhibition (IP1 accumulation), % at 46.1 µM. CHO-M1 cells, IP1 accumulation, HTRF TR-FRET ratio. Inositol monophosphatase 1 (Rattus norvegicus), P97697. AID 901, 2007. 120,000 tested, under 10 active; active = well fitted curve in the direction sought with a large enough effect in the signal ratio, not every such curve was filed as active; inconclusive = small, poorly fitted or top-dose-only effect, or a change in a side signal; inactive = no such curve, though single readings can be large or run the other way; the % refers to the signal ratio;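 note: cells stimulated with carbachol in lithium chloride buffer; plate controls were DMSO basal wells for no effect and reference inhibitor wells for full effect; higher means more IMPase inhibition seen as more IP1 and lower FRET ratio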
Target sequence (P97697 whole entry, looked up): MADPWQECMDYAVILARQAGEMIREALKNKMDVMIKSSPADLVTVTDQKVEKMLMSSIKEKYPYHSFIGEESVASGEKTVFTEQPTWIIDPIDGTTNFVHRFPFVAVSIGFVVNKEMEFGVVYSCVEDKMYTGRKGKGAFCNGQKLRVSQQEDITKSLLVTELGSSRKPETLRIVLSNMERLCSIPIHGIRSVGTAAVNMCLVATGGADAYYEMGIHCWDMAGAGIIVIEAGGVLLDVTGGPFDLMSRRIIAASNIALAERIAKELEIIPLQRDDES
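CHO-M1, 2000 cells/well, cultured 16–30 h; cpd up to 46 uM; carbachol (50 uM solution, stimulation buffer w/ 50 mM LiCl, pH 7.4), 30 min 37C; IP-One TR-FRET, 10 min RT; Ex 320/Em 665, 620; Hill-fit AC50.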
HTT aggregate: qHTS Multiplex Assay to Identify Dual Action Probes in a Cell Model of Huntington: Aggregate Formation (GFP); PC12 HttQ103-GFP aggregates, Acumen cytometry, 40 h; Potency, µM (highest dose often 46.1 µM), without a hit: top-dose activity change, negative = inhibition, usual class: inhibitors; hit rate 1.1% among 220,000; AID 1688, 2009; note: potency is the fitted concentration of half-maximal effect; % is set by controls: 0 for no effect and ±100 for the full control effect; nearly all actives have a fitted effect of over 60% in size
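Aggregates are detected as GFP objects 1–25 µm with signal 6 STDEV over background in lysates of induced PC12 cells. These carry Huntingtin exon 1 with 103 glutamines fused to GFP under an ecdysone promoter; compounds titrated.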
ALDH1A1 inh: qHTS Assay for Inhibitors of Aldehyde Dehydrogenase 1 (ALDH1A1); Aldehyde dehydrogenase 1A1 (Homo sapiens), P00352; Purified ALDH1A1, NADH fluorescence, propionaldehyde substrate; Potency, µM (top dose mostly 75.3 µM), without a hit: top-dose activity, negative = inhibition, hits mostly inhibitors; hit rate 7.3% among 220,000; active = well fitted inhibition curve with a large enough effect, not every such curve was filed as active; inconclusive = small, poorly fitted or top-dose-only effect, or another doubt; inactive = no such curve, though single readings can be large or run the other way;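 note: potency is the fitted concentration of half-maximal effect; plate controls were no enzyme wells and a reference inhibitor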
IMPase Li cell: qHTS Assay for Identifying the Cell-Membrane Permeable IMPase Inhibitors: Potentiation with Lithium; CHO-M1 cells, IP1 TR-FRET (IP-One), carbachol + lithium; Potency, µM (highest dose often 59.4 µM), inactives show at the highest dose activity, negative = IMPase inhibition, hits mostly inhibitors; hit rate 0.35% among 210,000; AID 1457, 2008;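 note: IP1 builds up when IMPase is blocked and the TR-FRET signal falls; potency is the fitted concentration of half-maximal effect; plate controls were basal vehicle for no effect and high inhibitor control for full effect; nearly all actives have a fitted effect of over 50% in size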
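Concentration–response in CHO-M1 cells, lithium-potentiated; 30 min at 37C. IP1 detected by competitive TR-FRET after 10 min lysis at RT. Hill-fitted AC50.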
HPGD block: qHTS Assay for Inhibitors of HPGD (15-Hydroxyprostaglandin Dehydrogenase). 15-hydroxyprostaglandin dehydrogenase [NAD(+)] (Homo sapiens), P15428. purified HPGD, NADH fluorescence kinetic, PGE2 substrate. Potency, µM, for the others: at the highest dose activity change, negative = inhibition, hits mostly inhibitors. hit rate 4.3% among 150,000; active = well fitted inhibition curve with a large enough effect, not every such curve was filed as active; inconclusive = small, poorly fitted or top-dose-only effect, or another doubt; inactive = no such curve, though single readings can be large or run the other way; note: potency is the fitted concentration of half-maximal effect; % is set by controls: 0 for no effect and ±100 for the full control effect
Target sequence (P15428 whole entry, looked up): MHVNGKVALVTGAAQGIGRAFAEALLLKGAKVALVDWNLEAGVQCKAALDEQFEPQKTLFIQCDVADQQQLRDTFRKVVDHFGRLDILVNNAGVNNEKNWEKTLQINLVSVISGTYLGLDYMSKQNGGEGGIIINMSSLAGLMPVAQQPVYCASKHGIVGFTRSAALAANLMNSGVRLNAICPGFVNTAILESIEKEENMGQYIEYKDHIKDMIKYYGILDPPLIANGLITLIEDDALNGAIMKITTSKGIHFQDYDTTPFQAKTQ
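20 nM HPGD preincubated 15 min at room temperature with compound in 50 mM Tris-HCl pH 8, 0.01% Tween 20. Started with 1 mM NAD+ and 30 uM prostaglandin E2; NADH fluorescence (360/450 nm) read 5 times over 30-s intervals, last minus first.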
Numbers without * were called inactive; ? = inconclusive; · = not tested or not shown; ! = a repeat was not active; [ ] = another dose, or the depositor's remark. Unless noted, calls come from the whole dose curve; as a rule, active = well fitted curve in the direction sought with a large enough effect; inconclusive = small, poorly fitted or top-dose-only effect, or another doubt; inactive = no such curve, though single readings can be large; an effect the other way counts as inactive or inconclusive.

SMILES	HTT cytoprotect	IMPase cell inh	HTT aggregate	ALDH1A1 inh	IMPase Li cell	HPGD block
CC(=O)c1ccc(-n2c(SCC(=O)c3c[nH]c4ccccc34)nc3ccccc3c2=O)cc1	?	?	?	17.2%	-23.2%	28.2µM*
Cc1cc(C)c(C#N)c(Sc2ccccc2N)n1	-1.2%	·	-13.1%	25.1µM*	2.5%	·
COc1ccc(CN2CCN(c3ncnc4sc5c(c34)CCCC5)CC2)cc1F	·	1.5	·	·	·	·
CCCSS/C(CCO)=C(/C)N(C=O)Cc1cnc(C)nc1N	-18.8%	·	-13.0%	·	·	·
COc1ccccc1/C=C/C=N/n1c(-c2ccc(Cl)cc2)n[nH]c1=S	-16.2%[10 µM]	·	-5.7%[9.22 µM]	11.2µM*	·	·
O=C(COc1cc(F)ccc1[N+](=O)[O-])Nc1ccc(N2CCOCC2)cc1	-46.5%	·	-5.5%	12.6µM*	-9.1%	·
CCc1ccccc1-n1nnnc1-c1cnccc1C(F)(F)F	-4.7%[10 µM]	·	-13.7%[9.22 µM]	17.8µM*	·	·
CC1=C(C(=O)Nc2cccnc2)C(c2ccc(F)cc2)n2nc(-c3cccc(C)c3)nc2N1 (centres undefined)	·	3.9	·	·	·	·
COCCN(CCOC)c1nc(C)nc2c1nc(-c1ccccc1)n2CCN(C)C	4.2%	·	·	?	-3.0%	?
CCOc1ccc(-c2nc3c(c(CC)nn3-c3ccccc3)c3cc(OC)c(OC)cc23)cc1	·	-3.1	·	·	·	·
O=C1/C(=N\S(=O)(=O)c2cccs2)C([n+]2ccccc2)=C([O-])c2ccccc21	2.2%[10 µM]	·	-38.6%[9.22 µM]	·	·	·
COc1ccc(NC(=O)CC2C(=O)N(C)C(=S)N2CCc2ccccc2F)cc1 (centres undefined)	7.8%	·	3.3%	3.98µM*	3.4%	·
CCCc1nc(SCC(=O)NNC(=O)c2ccc(OC)cc2)c2ccccc2n1	22.8%[10 µM]	·	-7.6%	6.3%	10µM*	·
O=C(O)c1ccc(NS(=O)(=O)c2ccc3c(c2)C(=O)c2ccccc2C3=O)cc1	3.9%[10 µM]	·	-2.0%[9.22 µM]	-2.1%	6.0%	·
Cc1ccc(NC(=O)c2ccc(-n3cccn3)c([N+](=O)[O-])c2)cc1	-11.9%	3.1	-28.0%	?	16.1%[38.3 µM]	-18.2%
COc1ccc2c(c1)O[C@@H](c1ccc3c(c1)OCO3)[C@H](OC(=O)NS(=O)(=O)c1ccc(F)cc1)C2=O	44.2%	·	·	?	10.8%	-12.6%
N#Cc1cc2c(nc1SCC(=O)N1CCCCC1)CCCCC2	-11.9%[0.074 µM]	-2.3	5.7%	22.4µM*	-6.3%[38.3 µM]	25.1µM*
O=C(CSCc1c(Cl)cccc1Cl)NCc1ccco1	-9.5%[1.9 µM]	7.2	-3.9%	?	9.1%	8.91µM*
Cc1sc(NC(=O)CN2CCOCC2)nc1-c1ccc2c(c1)CCN2S(=O)(=O)c1ccccc1	-16.9%	6.3	7.08µM*	-2.2%	33.0%[38.3 µM]	-7.1%
CCC(CO)NC(=O)c1cc2c(s1)CCC2 (centres undefined)	-8.6%	4.6	-14.7%	3.5%	22.2%[38.3 µM]	-4.5%
O=c1cc(O)nc(-c2ccc(Cl)cc2)s1	-31.8%	·	6.8%[9.22 µM]	15.8µM*	-4.5%	·
Cc1cc(C)nc(SCC(=O)OCN2C(=O)c3ccccc3C2=O)n1	-5.3%[10 µM]	0.0	0.6%	10µM*	-5.4%[38.3 µM]	-13.5%
O=C(O)CSC1CC(=O)N(c2ccc(Cl)c(Cl)c2)C1=O (centres undefined)	8.1%[10 µM]	-2.7	-3.2%	3.16µM*	-14.9%[38.3 µM]	-13.9%
O=c1c([N+](=O)[O-])c(N2CCCC2)c2ccccc2n1-c1ccccc1	30.1%[10 µM]	·	14.1%[9.22 µM]	-3.5%	14.1%	·
